The text below walks through data of PubChem BioAssay (NCATS).

In assay [1] the target is Lysosomal acid glucosylceramidase (Homo sapiens) (UniProt P04062). In words: Glucocerebrosidase-p2 (AID 348; in the data active = potency below about 10 µM; note: potency is the fitted concentration of half-maximal effect). The conditions noted are these: purified GBA, blue fluorogenic substrate, 40 min. The procedure, abridged:
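Compounds titrated from 0.6 nM upwards against 0.2 nM enzyme in pH 5.9 citric acid/KH2PO4, taurocholate, tween-20; blue fluorogenic substrate 80 uM, 40 min room temperature, stopped and read Ex 365/Em 440 for AC50.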

For assay [2], the target named is Cytochrome P450 1A2 (Homo sapiens) (UniProt P05177). The assay can be described thus: p450-cyp1a2 (AID 410; calls by dose curve; note: potency is the fitted concentration of half-maximal effect). The procedure, abridged: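 20nM CYP1A2 with 100uM Luciferin-ME (at Km) in 100mM KPO4; compound preincubated 10 min, NADPH regeneration added, 60 min at room temperature. Luciferin quantified by luminescence after detection reagent; normalized to 57 uM furafylline.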
Cytochrome P450 1A2 (Homo sapiens), sequence (P05177 whole entry, looked up): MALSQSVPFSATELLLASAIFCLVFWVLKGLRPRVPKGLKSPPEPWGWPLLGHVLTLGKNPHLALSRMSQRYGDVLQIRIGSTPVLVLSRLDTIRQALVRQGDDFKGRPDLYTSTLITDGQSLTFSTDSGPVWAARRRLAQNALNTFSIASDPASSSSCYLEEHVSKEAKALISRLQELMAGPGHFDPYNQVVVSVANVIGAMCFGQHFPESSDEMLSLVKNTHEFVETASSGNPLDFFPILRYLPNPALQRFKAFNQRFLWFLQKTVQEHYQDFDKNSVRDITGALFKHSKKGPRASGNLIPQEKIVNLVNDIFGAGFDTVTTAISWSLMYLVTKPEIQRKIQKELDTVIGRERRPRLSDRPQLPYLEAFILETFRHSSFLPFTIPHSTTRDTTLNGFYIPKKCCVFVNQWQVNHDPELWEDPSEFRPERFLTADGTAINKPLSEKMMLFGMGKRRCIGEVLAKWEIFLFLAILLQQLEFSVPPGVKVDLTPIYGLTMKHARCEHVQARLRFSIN

In assay [3] the target is Glucocorticoid receptor (Homo sapiens) (UniProt P04150). The assay can be described thus: GR-GFP Redistribution (AID 450;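 active = compounds whose dose series gives a full or clear partial fitted curve of increased nuclear translocation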; note: potency is the fitted concentration of half-maximal effect). As to conditions: U2OS GR-GFP nuclear translocation, laser cytometry, 2 h.
Glucocorticoid receptor (Homo sapiens), sequence (P04150 whole entry, looked up, the tested form may be a part): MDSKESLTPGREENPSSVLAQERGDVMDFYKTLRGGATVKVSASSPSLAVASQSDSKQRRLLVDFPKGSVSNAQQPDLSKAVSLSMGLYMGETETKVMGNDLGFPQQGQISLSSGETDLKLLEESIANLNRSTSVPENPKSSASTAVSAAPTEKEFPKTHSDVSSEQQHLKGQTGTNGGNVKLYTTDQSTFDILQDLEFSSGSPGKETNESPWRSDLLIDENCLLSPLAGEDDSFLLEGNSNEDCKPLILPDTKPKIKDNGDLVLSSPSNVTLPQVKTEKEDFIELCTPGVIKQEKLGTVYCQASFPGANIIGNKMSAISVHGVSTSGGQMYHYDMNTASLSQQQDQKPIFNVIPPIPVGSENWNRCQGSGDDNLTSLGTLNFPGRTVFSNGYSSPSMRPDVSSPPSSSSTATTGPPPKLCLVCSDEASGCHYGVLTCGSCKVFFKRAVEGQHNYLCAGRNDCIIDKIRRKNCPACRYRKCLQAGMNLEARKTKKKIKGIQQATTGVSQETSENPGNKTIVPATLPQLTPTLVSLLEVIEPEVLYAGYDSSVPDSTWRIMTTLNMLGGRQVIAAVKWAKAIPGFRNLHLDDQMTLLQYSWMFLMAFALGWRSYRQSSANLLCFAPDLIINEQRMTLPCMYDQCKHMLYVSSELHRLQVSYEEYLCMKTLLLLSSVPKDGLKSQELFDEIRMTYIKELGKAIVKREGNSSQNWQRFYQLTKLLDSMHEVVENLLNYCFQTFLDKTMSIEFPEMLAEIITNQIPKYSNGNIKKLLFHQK
For assay [4] the target is unchanged. The assay can be described thus: GR-EFC Redistribution (AID 451; calls by dose curve; note: potency is the fitted concentration of half-maximal effect). As to conditions: CHO-K1 GR-EFC translocation, beta-gal luminescence, 2 h. The procedure, abridged: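 CHO-K1 cells expressing nuclear EA and GR-ED fragments of b-gal; compounds titrated up to 46 uM final, 2 h at 37 C. GR nuclear translocation read as complemented b-gal luminescence after 1 h RT detection.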

Assay [5] has as its target 3',5'-cyclic-AMP phosphodiesterase 4B (Homo sapiens) (UniProt Q07343). In words: qHTS Assay for Inhibitors of PDE-IV (AID 607; active = well fitted activation curve with a large enough effect in the main read-out, with a control signal flat, not every such curve was filed as active; note: % of control where 0% means no effect). The procedure, abridged:
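The readout is membrane depolarisation from a cAMP-sensing CNG channel, detected with a potential dye at ex 535/em 590. Cells were HEK293-derived (endogenous PDE-IV) at 1000 cells/well, titrated up to 22.9 uM final.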
(In general: In qHTS, concentration-response curves come from the screen itself.)

In assay [6] the target is Cytochrome P450 3A4 (Homo sapiens) (UniProt P08684). The assay can be described thus: qHTS Assay for Activators of Cytochrome P450 3A4 (AID 885). Note: nearly all actives have a fitted effect of over 65% in size. The procedure, abridged: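 Steps: enzyme/substrate mix dispensed; compound added, 10 min RT; NADPH regeneration solution added, 60 min RT; luciferin detection buffer stops reaction; 20 min later luminescence measured.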
Cytochrome P450 3A4 (Homo sapiens), sequence (P08684 whole entry, looked up): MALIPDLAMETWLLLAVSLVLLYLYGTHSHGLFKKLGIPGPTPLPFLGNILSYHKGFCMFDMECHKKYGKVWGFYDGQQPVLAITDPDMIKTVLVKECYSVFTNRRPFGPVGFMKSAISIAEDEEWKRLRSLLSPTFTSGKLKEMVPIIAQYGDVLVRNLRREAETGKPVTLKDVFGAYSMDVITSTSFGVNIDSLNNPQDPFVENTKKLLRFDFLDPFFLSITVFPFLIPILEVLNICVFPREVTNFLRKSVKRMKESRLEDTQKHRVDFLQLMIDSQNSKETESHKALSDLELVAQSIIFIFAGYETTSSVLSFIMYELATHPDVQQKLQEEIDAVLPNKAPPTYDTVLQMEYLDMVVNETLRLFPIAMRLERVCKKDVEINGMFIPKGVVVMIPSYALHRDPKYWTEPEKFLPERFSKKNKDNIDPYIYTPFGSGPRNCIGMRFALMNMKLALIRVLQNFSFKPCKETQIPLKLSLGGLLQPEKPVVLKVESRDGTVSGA
For assay [7], the target named is Cytochrome P450 2D6 (Homo sapiens) (UniProt P10635). In words: qHTS Assay for Inhibitors and Substrates of Cytochrome P450 2D6 (AID 891). Note: potency is the fitted concentration of half-maximal effect; nearly all actives have a fitted effect of over 60% in size. The essentials:
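Human CYP2D6 (5 nM) with 30 uM Luciferin-ME EGE (at Km) in 100 mM KPO4, compound preincubated 10 min, then NADPH regeneration system for 60 min at room temperature. Luciferin read by luminescence; normalized to 1.43 uM quinidine.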

Assay [8] has as its target Cytochrome P450 2C19 (Homo sapiens) (UniProt P33261). The assay can be described thus: qHTS Assay for Inhibitors and Substrates of Cytochrome P450 2C19 (AID 899). Note: potency is the fitted concentration of half-maximal effect; nearly all actives have a fitted effect of over 60% in size. The essentials:
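5 nM human CYP2C19 with 10uM Luciferin-H EGE (at KM) in 50mM KPO4, compound preincubated 10 min at 37C, then NADPH regeneration for 60 min at 37C. Luciferin read by luminescence after detection reagent; normalized to 57uM ketoconazole as full inhibition.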

The target in assay [9] is Dual specificity protein kinase CLK4 (Homo sapiens) (UniProt Q9HAZ1). The assay can be described thus: qHTS Assay for Inhibitors of CDC-like Kinase 4 (Kinase-Glo Assay) (AID 1770). Note: potency is the fitted concentration of half-maximal effect; nearly all actives have a fitted effect of over 65% in size. The essentials:
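Recombinant human Clk4 (25 nM) phosphorylated RS repeat peptide (100 uM) with 1 uM ATP in Tris pH 7.5/MgCl2/EGTA/DTT/Triton buffer for 4.5 h at room temperature. Residual ATP was quantified by Kinase-Glo luciferase luminescence.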

Assay [10] shares this target. In words: qHTS Assay for Inhibitors of CDC-like Kinase 4 (ADP-Glo Assay) (AID 1771). Note: nearly all actives have a fitted effect of over 70% in size. Note: potency is the fitted concentration of half-maximal effect. The essentials:
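25 nM Clk4 with 100 uM RS repeat peptide and 1 uM ATP (final) in buffer with 2 mM MgCl2, 0.5 mM EGTA, 2.5 mM DTT, 0.01% Triton X-100; 1 h at room temperature; ADP-Glo luminescence for ADP formed.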

Assay [11] shares this target. In words: qHTS Assay for Inhibitors of CDC-like Kinase 4 (ADP-FP Assay) (AID 1795). Note: nearly all actives have a fitted effect of over 60% in size. Note: potency is the fitted concentration of half-maximal effect. The essentials:
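Recombinant human Clk4 (6.25 nM) phosphorylated RS repeat peptide (100 uM) with 1 uM ATP in Tris pH 7.5/MgCl2/EGTA/DTT/Triton buffer for one hour. ADP was quantified by Transcreener competitive fluorescence polarization against an ADP calibration curve.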

In assay [12] the target is Ubiquitin carboxyl-terminal hydrolase 1 (Homo sapiens) (UniProt O94782). In words: Inhibitors of USP1/UAF1: Pilot qHTS (AID 504865).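 Note: rhodamine fluorescence freed from ubiquitin-rhodamine substrate followed over time; top concentration of the series differs between compounds; % is set by controls: 0 for no effect and ±100 for the full control effect; nearly all actives have a fitted effect of over 35% in size.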 The procedure, abridged: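 USP1/UAF1 complex (1nM) preincubated with compound 15 min at room temperature, then Ub-Rho substrate (150nM final) added. Fluorescence read kinetically at 480/540 nm, 6 reads every 60 seconds. Buffer: 50mM HEPES pH 7.8, 0.5mM EDTA, 0.1 mg/ml BSA, 1mM TCEP, 0.01% Tween-20.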
Ubiquitin carboxyl-terminal hydrolase 1 (Homo sapiens), sequence (O94782 whole entry, looked up): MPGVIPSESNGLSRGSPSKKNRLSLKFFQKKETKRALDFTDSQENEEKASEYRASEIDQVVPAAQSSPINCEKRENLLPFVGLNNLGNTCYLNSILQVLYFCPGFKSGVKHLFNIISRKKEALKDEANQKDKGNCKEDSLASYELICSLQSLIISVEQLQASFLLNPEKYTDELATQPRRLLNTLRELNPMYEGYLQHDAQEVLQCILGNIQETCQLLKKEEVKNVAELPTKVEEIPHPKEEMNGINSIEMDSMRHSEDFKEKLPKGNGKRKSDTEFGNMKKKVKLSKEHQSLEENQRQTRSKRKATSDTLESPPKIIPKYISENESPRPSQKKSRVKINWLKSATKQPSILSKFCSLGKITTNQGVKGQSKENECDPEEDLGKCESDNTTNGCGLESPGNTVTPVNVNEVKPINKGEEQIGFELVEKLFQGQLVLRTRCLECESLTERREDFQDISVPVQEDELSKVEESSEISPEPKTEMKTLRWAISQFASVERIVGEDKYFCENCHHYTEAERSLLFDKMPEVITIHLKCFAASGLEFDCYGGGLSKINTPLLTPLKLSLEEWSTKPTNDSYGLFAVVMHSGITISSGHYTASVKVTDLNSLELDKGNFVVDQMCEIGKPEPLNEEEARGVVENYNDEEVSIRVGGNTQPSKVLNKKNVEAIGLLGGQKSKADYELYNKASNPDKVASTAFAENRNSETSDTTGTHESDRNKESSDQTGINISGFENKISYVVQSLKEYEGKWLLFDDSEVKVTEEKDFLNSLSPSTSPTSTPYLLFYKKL

Assay [13] can be described thus: AP1 Signaling Pathway (AID 357; active = well fitted curve in either direction with a large enough effect, not every such curve was filed as active; note: % is set by controls: 0 for no effect and ±100 for the full control effect). The conditions noted are these: ME-180 AP-1-bla reporter, EGF-induced, beta-lactamase ratio, 5 h; at 7.69 µM (top of the series) unless noted. The essentials: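 Cells are seeded overnight, exposed to compound titrations and an EC50 level of EGF for 5 hours at 37 °C, then loaded with CCF4 dye for 2.5 hours. Beta-lactamase activity under the AP-1 element is read as a blue/green ratio.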

Assay [14] can be described thus: NFAT Signaling Pathway (AID 444; active = well fitted curve in either direction with a large enough effect, not every such curve was filed as active;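 note: carbachol stimulus at about its EC50 of 1 µM final; % is set by controls: 0 for no effect and ±100 for the full control effect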). As to conditions: Jurkat NFAT-bla M1, carbachol, beta-lactamase ratio, 5 h; at 7.69 µM (top of the series) unless noted. The procedure, abridged: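 Jurkat cells with NFAT-driven β-lactamase reporter and co-expressed M1 receptor, stimulated with carbachol (final 1 uM, ~EC50), compound titration, 5 h at 37 °C. CCF4 loaded 1 h at RT; 460/530 nm ratio gave %activity and AC50.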

Assay [15] is described as follows: Stat Signaling Pathway (AID 446; active = well fitted curve in either direction with a large enough effect, not every such curve was filed as active;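 note: ME-180 cervical cancer cells given 40 pM IL-6 alongside compound; SIE-controlled beta-lactamase reporter measured as 460/530 nm FRET emission ratio; % is set by controls: 0 for no effect and ±100 for the full control effect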). The essentials: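 Screening format detects activators and inhibitors alike: ME-180 SIE-bla cells stimulated at 40 pM IL-6 for 5 hrs with compound, then dual-emission beta-lactamase read at 405 nm excitation.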
Assay [16] has as its target Mitogen-activated protein kinase 10 (Mus musculus) (UniProt Q61831). In words: JNK3 AlphaScreen Assay (AID 530; active = well fitted curve in either direction with a large enough effect, not every such curve was filed as active;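 note: kinase came from lysate of stimulated human HepG2 cells; signal reports phosphorylation of biotinylated GST-cJun 1-79 at Ser73 with 10 µM ATP; % is set by controls: 0 for no effect and ±100 for the full control effect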). The procedure, abridged: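 Pre-activated (IL-1β/TNFα) JNK3 in HepG2 lysates phosphorylates biotin-GST-cJun(1-79), 10 uM ATP; anti-phospho-cJun(Ser73) AlphaScreen read at room temperature, pH 7.6 Tris buffer. Compounds pre-incubated 15 min as titrations.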
A general note: Alpha assays give light when donor and acceptor beads are brought close together.

Unmarked numbers belong to inactive results. Inconclusive results are not listed. The source made the active and inactive calls. Unless noted, calls come from the whole dose curve; as a rule, active = well fitted curve in the direction sought with a large enough effect; inconclusive = small, poorly fitted or top-dose-only effect, or another doubt; inactive = no such curve, though single readings can be large; an effect the other way counts as inactive or inconclusive.

3',5'-cyclic-AMP phosphodiesterase 4B (Homo sapiens), sequence (Q07343 whole entry, looked up): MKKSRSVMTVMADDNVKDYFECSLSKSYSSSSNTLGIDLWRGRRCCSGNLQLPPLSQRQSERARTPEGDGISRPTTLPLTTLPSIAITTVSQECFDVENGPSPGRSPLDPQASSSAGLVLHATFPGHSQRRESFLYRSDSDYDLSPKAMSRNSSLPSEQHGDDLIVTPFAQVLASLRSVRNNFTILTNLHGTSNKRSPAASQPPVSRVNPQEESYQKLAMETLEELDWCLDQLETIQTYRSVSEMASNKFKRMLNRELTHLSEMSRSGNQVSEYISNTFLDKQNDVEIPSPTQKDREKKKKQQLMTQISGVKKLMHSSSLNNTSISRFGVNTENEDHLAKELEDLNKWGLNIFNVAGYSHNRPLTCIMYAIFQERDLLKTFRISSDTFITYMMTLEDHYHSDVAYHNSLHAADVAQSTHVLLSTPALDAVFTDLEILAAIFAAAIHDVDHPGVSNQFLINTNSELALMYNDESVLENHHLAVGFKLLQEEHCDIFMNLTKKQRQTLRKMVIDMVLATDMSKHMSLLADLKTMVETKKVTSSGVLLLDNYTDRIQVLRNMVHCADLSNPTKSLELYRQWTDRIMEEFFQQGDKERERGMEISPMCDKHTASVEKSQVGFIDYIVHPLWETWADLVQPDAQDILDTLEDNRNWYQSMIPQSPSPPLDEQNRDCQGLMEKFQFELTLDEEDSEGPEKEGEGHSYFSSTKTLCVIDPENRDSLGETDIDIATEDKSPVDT
Lysosomal acid glucosylceramidase (Homo sapiens), sequence (P04062 whole entry, looked up): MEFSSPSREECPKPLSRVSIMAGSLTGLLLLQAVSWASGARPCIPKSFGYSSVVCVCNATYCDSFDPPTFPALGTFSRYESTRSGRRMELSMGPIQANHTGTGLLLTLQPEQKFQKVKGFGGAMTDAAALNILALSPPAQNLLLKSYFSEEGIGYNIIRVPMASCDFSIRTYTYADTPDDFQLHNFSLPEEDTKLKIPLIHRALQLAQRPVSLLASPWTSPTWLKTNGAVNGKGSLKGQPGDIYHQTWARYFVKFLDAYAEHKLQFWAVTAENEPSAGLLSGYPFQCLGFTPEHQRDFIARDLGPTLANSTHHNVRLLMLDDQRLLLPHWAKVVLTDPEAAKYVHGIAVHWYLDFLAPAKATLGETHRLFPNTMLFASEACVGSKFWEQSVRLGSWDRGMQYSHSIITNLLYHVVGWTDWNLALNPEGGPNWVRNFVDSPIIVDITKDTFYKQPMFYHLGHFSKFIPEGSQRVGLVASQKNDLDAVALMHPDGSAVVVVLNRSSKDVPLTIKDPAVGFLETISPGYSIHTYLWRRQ
Dual specificity protein kinase CLK4 (Homo sapiens), sequence (Q9HAZ1 whole entry, looked up): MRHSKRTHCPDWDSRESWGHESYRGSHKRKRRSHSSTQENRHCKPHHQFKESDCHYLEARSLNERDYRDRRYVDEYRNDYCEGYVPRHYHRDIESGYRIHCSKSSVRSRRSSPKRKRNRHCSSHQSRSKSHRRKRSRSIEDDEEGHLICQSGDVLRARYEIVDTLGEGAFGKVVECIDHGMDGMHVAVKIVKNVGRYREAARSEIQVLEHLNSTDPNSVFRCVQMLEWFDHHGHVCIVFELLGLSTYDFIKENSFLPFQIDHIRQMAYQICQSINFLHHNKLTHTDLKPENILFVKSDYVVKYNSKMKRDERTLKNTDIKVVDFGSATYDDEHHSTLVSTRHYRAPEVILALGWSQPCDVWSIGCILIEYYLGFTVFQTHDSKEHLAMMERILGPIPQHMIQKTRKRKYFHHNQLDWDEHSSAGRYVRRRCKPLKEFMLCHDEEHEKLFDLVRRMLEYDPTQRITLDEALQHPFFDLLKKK
Cytochrome P450 2C19 (Homo sapiens), sequence (P33261 whole entry, looked up): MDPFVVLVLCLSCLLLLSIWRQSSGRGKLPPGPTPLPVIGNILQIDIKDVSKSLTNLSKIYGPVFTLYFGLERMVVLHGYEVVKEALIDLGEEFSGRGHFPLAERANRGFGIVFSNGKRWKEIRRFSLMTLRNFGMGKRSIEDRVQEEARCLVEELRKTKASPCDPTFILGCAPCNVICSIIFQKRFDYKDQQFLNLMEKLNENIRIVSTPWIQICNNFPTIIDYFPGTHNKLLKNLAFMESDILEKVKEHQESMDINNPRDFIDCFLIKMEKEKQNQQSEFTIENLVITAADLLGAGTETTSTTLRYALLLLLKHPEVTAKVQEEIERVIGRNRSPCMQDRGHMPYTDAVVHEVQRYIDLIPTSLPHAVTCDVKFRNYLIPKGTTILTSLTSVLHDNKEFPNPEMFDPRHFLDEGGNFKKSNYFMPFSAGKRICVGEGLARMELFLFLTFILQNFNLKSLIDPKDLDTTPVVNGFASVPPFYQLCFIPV

On to `COc1cccc(-c2cncnc2NCCc2c[nH]c3ccc(OC)cc23)c1`, for which the Potency was more than 11.4 µM in assay [1]; 2 µM (active) in assay [2]; more than 46 µM in assay [3]; more than 46 µM in assay [4]; 2.51 µM (active) in assay [7]; 0.316 µM (active) in assay [8]. Further, the Potency in assay [9] is 20 µM (active); in [10], 22.4 µM (active). For the same compound, the Potency result in [5], in [11] and in assay [12] was “inactive” each time. In addition, the outcome in [6] was inactive.

On to `N#Cc1ccccc1-c1ccc2ncnc(NCc3cccnc3)c2c1`, for which the Potency was more than 11.4 µM in assay [1]; more than 46 µM in [3]; more than 46 µM in assay [4]; 3.16 µM (active) in assay [9]; 5.01 µM (active) in assay [10]. The activity change, negative = inhibition in assay [13] is -14.7%; in [14], 17.5%. Moreover, the compound was called inactive in [15] and in assay [6]. Further, in [12], the Potency result is “inactive”.

Turning to `COCCn1c(=O)c(CCc2ccccc2)nc2cnc(Oc3ccccc3)nc21`, the Potency was more than 11.4 µM in [1], more than 9.22 µM in assay [3] and more than 46 µM in assay [4]. The activity change, negative = inhibition in assay [13] is -27.4%; in [14], 7.7%. In assay [15], the call was inactive. Further, the Potency entry in assay [5], in assay [10], in [11] and in assay [12] was “inactive” throughout.

`CCNc1ncc2nc(C)c(=O)n(CCc3ccccc3)c2n1`: the activity change, negative = inhibition in assay [13] is -15.2%; in assay [14] it was -12.8%. The Potency was 1.58 µM (active) in assay [2]; more than 9.22 µM in assay [3]; more than 46 µM in assay [4]; 0.316 µM (active) in [8]; 7.94 µM (active) in assay [9]; 7.94 µM (active) in assay [10]. Further, the result in assay [15] and in assay [6] was inactive. For the same compound, the Potency result in assay [16] and in [12] was “inactive” in each case.

`CN(Cc1ccco1)c1nc(-c2cccnc2)nc2ccccc12`: the Potency in assay [1] is more than 11.4 µM; in assay [2], 0.316 µM (active); in assay [3], more than 46 µM; in [4], more than 46 µM; in assay [10] it was 14.1 µM (active); in [11], 12.6 µM (active). Moreover, the activity change, negative = inhibition in assay [14] was -25.8%. The call in assay [15] was inactive. The Potency result in assay [16] and in assay [12] was “inactive” each time.

For the compound `CN(C)c1ccc(-c2cc(N(C)Cc3ccco3)ncn2)cc1`, the activity change, negative = inhibition in assay [13] was -23.1%; in assay [14], 3.68%. The Potency in assay [2] was 0.316 µM (active); in assay [3], more than 46 µM; in [4], more than 46 µM; in [7], 7.94 µM (active); in assay [10], 31.6 µM (active). The outcome in assay [15] and in assay [6] was inactive. Also, the Potency entry in assay [16], in [5], in assay [11] and in assay [12] was “inactive” each time.

With `COCCn1c(=O)c(-c2ccc(F)cc2)nc2cnc(Oc3ccccc3)nc21`, the Potency in assay [1] is more than 11.4 µM; in assay [2], 0.794 µM (active); in assay [3], more than 9.22 µM; in [4], more than 46 µM. For the same compound, the activity change, negative = inhibition in [14] is 9.44%. Besides, the compound was called inactive in [15] and in [6]. Further, the Potency result in [5], in [10], in assay [11] and in assay [12] was “inactive” throughout.
